Screens as filed in PubChem.
PAFAH2 FP inh – PAFAH2 enzyme inhibitors, primary screen, biochemical, fluorescence polarization, human | recombinant PAFAH2, FP-rhodamine activity probe | inhibition, % at 3.39 µM | 340,000 tested, 0.99% active | AID 492956, 2010;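 active means inhibition above the mean over all tested compounds plus 3 SD, cut at about 30% in these data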;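 further: inhibitors block probe labeling of enzyme so polarization drops; 0% = enzyme with DMSO and 100% = wells lacking PAFAH2 protein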
pPAFAH FP inh – pPAFAH enzyme inhibitors, primary screen, biochemical, fluorescence polarization, human. AID 463082, 2010. inhibition, % at 3.39 µM. Platelet-activating factor acetylhydrolase (Homo sapiens), Q13093. 330,000 tested, 1.5% active. recombinant pPAFAH, FP-rhodamine probe fluorescence polarization;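 active means inhibition above the mean inhibition across the screen plus 3 SD, cut at about 25% in these data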;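 further: inhibitors block binding of the rhodamine activity-based probe so polarization drops; 0% = enzyme with DMSO and 100% = wells lacking pPAFAH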
Target sequence (Q13093 whole entry, looked up): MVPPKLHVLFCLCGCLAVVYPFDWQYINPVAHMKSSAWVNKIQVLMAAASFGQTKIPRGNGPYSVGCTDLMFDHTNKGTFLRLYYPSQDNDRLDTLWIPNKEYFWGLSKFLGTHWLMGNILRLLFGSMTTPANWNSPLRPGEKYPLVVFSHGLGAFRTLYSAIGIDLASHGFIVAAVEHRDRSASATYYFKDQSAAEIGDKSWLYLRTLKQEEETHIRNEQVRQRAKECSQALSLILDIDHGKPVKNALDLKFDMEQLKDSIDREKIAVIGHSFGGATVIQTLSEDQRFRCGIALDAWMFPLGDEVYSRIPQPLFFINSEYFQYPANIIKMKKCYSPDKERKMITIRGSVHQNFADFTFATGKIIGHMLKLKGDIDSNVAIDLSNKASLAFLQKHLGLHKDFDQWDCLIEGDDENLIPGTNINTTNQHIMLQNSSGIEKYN
PAFAH1B2 inh – PAFAH1B2 enzyme inhibitors, primary screen, biochemical, fluorescence polarization, human. 340,000 tested, 1.2% active. Platelet-activating factor acetylhydrolase IB subunit alpha2 (Homo sapiens), P68402. inhibition, % at 3.39 µM. recombinant PAFAH1B2, FP-rhodamine activity probe;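 active means inhibition above the mean of all tested compounds plus 3 SD, cut at about 24% in these data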;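 further: 0% = enzyme with DMSO and 100% = wells lacking PAFAH1B2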
PfM18AAP inh-1 – PfM18AAP inhibitors, malaria aminopeptidase, primary screen, biochemical, QFRET, recombinant enzyme; H-Glu-NHMec fluorogenic cleavage; M18 aspartyl aminopeptidase (Plasmodium falciparum 3D7); inhibition, % at 7.35 µM; 290,000 tested, 1.2% active;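 active means inhibition above the campaign mean inhibition over all tested compounds plus 3 SD, cut at about 28% in these data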;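 further: 0% = plate median of test compound wells and 100% = 2 mM ZnCl2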
DSG3 Ab inh – inhibitors of pemphigus antibody binding to DSG3, primary screen, biochemical, bead-based, flow cytometry, scFv-GFP; DSG3-coupled beads, scFv-anti-DSG3-GFP binding; hits give low values; Desmoglein-3 (Homo sapiens), P32926; 310,000 tested, 0.48% active; binding (percent of control), % at 10 µM; AID 588358, 2011;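 active means binding more than 3 SD below its plate's average and above zero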;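 further: hits lower antibody fragment binding to DSG3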
PAFAH1B3 FP inh – PAFAH1B3 enzyme inhibitors, primary screen, biochemical, fluorescence polarization, human. inhibition, % at 3.39 µM. 340,000 tested, 0.28% active. Platelet-activating factor acetylhydrolase IB subunit alpha1 (Homo sapiens), Q15102. recombinant PAFAH1B3, FP-rhodamine probe;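 active means inhibition above the screen-wide average of all tested compounds plus 3 SD, cut at about 25% in these data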;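 further: 0% = enzyme with DMSO only and 100% = wells lacking PAFAH1B3 protein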
Target sequence (Q15102 whole entry, looked up): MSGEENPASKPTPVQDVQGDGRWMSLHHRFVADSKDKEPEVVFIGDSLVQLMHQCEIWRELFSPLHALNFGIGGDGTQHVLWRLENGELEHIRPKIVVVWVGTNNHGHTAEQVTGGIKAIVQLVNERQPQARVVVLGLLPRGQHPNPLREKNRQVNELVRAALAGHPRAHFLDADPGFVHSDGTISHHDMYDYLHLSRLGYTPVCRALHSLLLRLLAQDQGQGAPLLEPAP
PfM18AAP inh-2 – PfM18AAP inhibitors, malaria aminopeptidase, confirmation, biochemical, QFRET, recombinant enzyme, triplicate | shares compounds with PfM18AAP inh-1 | H-Glu-NHMec fluorogenic cleavage | inhibition, % at 7.35 µM | 2,400 tested, 28% active | AID 2170, 2009;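 active means mean inhibition over replicate wells above the hit cutoff set for the earlier primary screen, cut at about 29% in these data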;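 further: 0% = median of test compound wells and 100% = 2 mM ZnCl2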
CTSL1 counter – cathepsin L1 inhibitors, retest, confirmation, counter-screen for PFM18AAP inhibitor project, biochemical, QFRET, triplicate. shares compounds with PfM18AAP inh-1. purified cathepsin L1, Z-Leu-Arg-MCA fluorescence. inhibition, % at 5.96 µM. 2,400 tested, under 10 active. AID 2178, 2009;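 active means average inhibition across replicates above the hit cutoff set in the earlier primary screen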;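 further: 0% = median of test compound wells and 100% = Z-Phe-Ala-diazomethylketone 1 µM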
* hit, by the source's call. Only some compounds are listed: those with a hit (about 3.8% of all), similar ones and a draw of the others.

What do the screens show for `Cc1ccc([C@@H]2C[C@H]3[C@@H](CN2S(=O)(=O)c2ccc(Cl)cc2)C(=O)C[C@@H](c2ccccc2)N3S(=O)(=O)c2ccc(C)cc2)cc1`?
DSG3 Ab inh: 101

How did COc1cc(C)ccc1OCc1cc(C(=O)NC2CCOCC2)no1 do in these assays?
DSG3 Ab inh: 110

Results for COc1ccc(C(=O)NCc2nnc(SCC(=O)Nc3nnc(C)s3)o2)cc1 ?
PAFAH2 FP inh: -3; pPAFAH FP inh: 5; PAFAH1B2 inh: 9; PfM18AAP inh-1: 35*; DSG3 Ab inh: 89; PAFAH1B3 FP inh: 0; PfM18AAP inh-2: -30; CTSL1 counter: -1

What do the screens show for `Nc1nncn1C(=O)CCCOc1ccccc1`?
PAFAH2 FP inh: 7; pPAFAH FP inh: 4; PAFAH1B2 inh: 5; PfM18AAP inh-1: 35*; DSG3 Ab inh: 91; PAFAH1B3 FP inh: 3; PfM18AAP inh-2: 50*; CTSL1 counter: -3

Results for O=C(O)c1ccnc(SCC(=O)c2ccccc2)c1 ?
PAFAH2 FP inh: -6; pPAFAH FP inh: -1; PAFAH1B2 inh: 1; PfM18AAP inh-1: 50*; DSG3 Ab inh: 103; PAFAH1B3 FP inh: 5; PfM18AAP inh-2: 26; CTSL1 counter: 0

Results for CCC(=O)NNc1nc2c(C)c(C)ccc2s1 ?
PAFAH2 FP inh: 7; pPAFAH FP inh: 4; PAFAH1B2 inh: 4; PfM18AAP inh-1: 37*; DSG3 Ab inh: 97; PAFAH1B3 FP inh: 4; PfM18AAP inh-2: 9; CTSL1 counter: -2

How did S=c1[nH]c(-c2ccccc2)cn1/N=C/c1ccccc1Br do in these assays?
PAFAH2 FP inh: -5; pPAFAH FP inh: 14; PAFAH1B2 inh: 5; PfM18AAP inh-1: 33*; DSG3 Ab inh: 103; PAFAH1B3 FP inh: 4; PfM18AAP inh-2: 24; CTSL1 counter: 3

Results for CC(=O)OCC1=C(C(=O)O)N2C(=O)C(NC(=O)COc3ccc(F)cc3)C2SC1 (centres undefined) ?
PAFAH2 FP inh: 5; PAFAH1B2 inh: 6; DSG3 Ab inh: 101; PAFAH1B3 FP inh: -2

How did CCOc1ccc(CNc2ccc3c(c2)ncn3C)cc1 do in these assays?
PAFAH2 FP inh: 3; pPAFAH FP inh: -1; PAFAH1B2 inh: 2; PfM18AAP inh-1: 27; DSG3 Ab inh: 114; PAFAH1B3 FP inh: 10

What do the screens show for `O=C(NNC(=S)NC(=O)c1ccccc1[N+](=O)[O-])c1ccccc1O`?
pPAFAH FP inh: 8; PfM18AAP inh-1: 43*; DSG3 Ab inh: 97; PfM18AAP inh-2: 21; CTSL1 counter: -1

Results for N#Cc1c(Nc2ccccc2)sc(C(=O)c2ccccc2)c1N ?
PAFAH2 FP inh: 5; pPAFAH FP inh: 21; PAFAH1B2 inh: -2; PfM18AAP inh-1: 0; DSG3 Ab inh: 107; PAFAH1B3 FP inh: 10

What do the screens show for `COC(=O)N(C)C[C@@H]1OCc2cnnn2CCCC(=O)N([C@H](C)CO)C[C@H]1C`?
DSG3 Ab inh: 97

Results for CSc1nc(=S)c2[nH]c(=S)[nH]c2[nH]1 ?
PAFAH2 FP inh: 15; PAFAH1B2 inh: 13; PfM18AAP inh-1: 46*; DSG3 Ab inh: 83; PAFAH1B3 FP inh: 13; PfM18AAP inh-2: 40*; CTSL1 counter: -3

Results for Nc1ccc(C(=O)NN2C(=O)[C@H](Cl)C2c2ccc(Cl)cc2)cc1 (some centres undefined) ?
PAFAH2 FP inh: -6; PAFAH1B2 inh: -9; PAFAH1B3 FP inh: 4

What do the screens show for `CCOC(=O)NNc1ccc(C(F)(F)F)cn1`?
PAFAH2 FP inh: -4; pPAFAH FP inh: -5; PAFAH1B2 inh: 7; PfM18AAP inh-1: 56*; PAFAH1B3 FP inh: 9; PfM18AAP inh-2: 35*; CTSL1 counter: -5

How did CSc1ccc(/C=N\Nc2nncn2N)cc1 do in these assays?
PAFAH2 FP inh: 3; pPAFAH FP inh: 0; PAFAH1B2 inh: 10; PfM18AAP inh-1: 53*; DSG3 Ab inh: 111; PAFAH1B3 FP inh: 2; PfM18AAP inh-2: -16; CTSL1 counter: -4

Results for COc1ccc(N(C(=O)CSCC(=O)Nc2cc(C)on2)C(C(=O)NC2CCCCC2)c2ccc(O)c(O)c2)cc1 (centres undefined) ?
PAFAH2 FP inh: -2; pPAFAH FP inh: 2; PAFAH1B2 inh: -2; PfM18AAP inh-1: 61*; DSG3 Ab inh: 124; PAFAH1B3 FP inh: 6; PfM18AAP inh-2: 48*; CTSL1 counter: 1

How did COc1ccc(/C=C2\SC(=S)N(N3C(=O)CCC3=O)C2=O)cc1O do in these assays?
PAFAH2 FP inh: 2; pPAFAH FP inh: 6; PAFAH1B2 inh: 2; PfM18AAP inh-1: 32*; DSG3 Ab inh: 97; PAFAH1B3 FP inh: 4; PfM18AAP inh-2: -41; CTSL1 counter: 4

Results for CN(C)c1cccc(NC(=O)Cc2ccc(F)cc2)c1 ?
PAFAH2 FP inh: 5; pPAFAH FP inh: 2; PAFAH1B2 inh: 5; PfM18AAP inh-1: 39*; DSG3 Ab inh: 107; PAFAH1B3 FP inh: 1; PfM18AAP inh-2: -10; CTSL1 counter: 1

How did CC(OC(=O)Cc1n[nH]c(=O)c2ccccc12)C(=O)N(C)c1ccccc1 (centres undefined) do in these assays?
DSG3 Ab inh: 103

Results for COc1ccc(-c2nn3c(-c4ccccc4)nnc3s2)cc1 ?
PAFAH2 FP inh: 10; pPAFAH FP inh: 2; PAFAH1B2 inh: -3; PfM18AAP inh-1: -12; DSG3 Ab inh: 99; PAFAH1B3 FP inh: 6

Results for O=C(N/N=C/c1coc2ccccc2c1=O)c1ccccc1Br ?
PAFAH2 FP inh: 6; pPAFAH FP inh: 3; PAFAH1B2 inh: 0; PfM18AAP inh-1: 36*; DSG3 Ab inh: 124; PAFAH1B3 FP inh: -2; PfM18AAP inh-2: -29; CTSL1 counter: 0

How did COc1ccc(-c2cc(-c3c(O)c(OC)c4occc4c3OC)[nH]n2)cc1 do in these assays?
PAFAH2 FP inh: 1; pPAFAH FP inh: 18; PAFAH1B2 inh: 4; PfM18AAP inh-1: 6; DSG3 Ab inh: 97; PAFAH1B3 FP inh: 7

How did CN=c1scc(-c2ccco2)n1/N=C/c1ccc(O)c(O)c1 do in these assays?
PAFAH2 FP inh: 9; PAFAH1B2 inh: -3; PfM18AAP inh-1: 59*; DSG3 Ab inh: 98; PAFAH1B3 FP inh: 10; PfM18AAP inh-2: 51*; CTSL1 counter: 2
